Assay results reported in paper PMC8384837, “Expanding the binding specificity for RNA recognition by a PUF domain”.

Tests used:
Assay in all cases: yeast three-hybrid, YBZ-1, SC-Leu-His + 0.5 mM 3-AT, 4 days
Details in all cases: tags: N-Gal4 AD-HA kept; label: inside an RPR1-promoter hybrid RNA with tandem MS2 sites; ssRNA
[1] = target: PUM1 PUF domain R4-YLL (Homo sapiens, UniProt Q14671 828-1176, N971Y;H972L;Q975L)
In short: (§1)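 Sequencing with Illumina followed PCR amplification of the repeat regions from transformants grown four days on SC-Leu (input) or SC-Leu-His + 0.5 mM 3-AT (selection). The transformants were strain YBZ-1 with a LexA–MS2 coat fusion and a HIS3 reporter, carrying Pumilio-1 PUF domain libraries and matching RNA elements. The interaction score is the log change in variant frequency from input to selection, computed in log2 with a pseudocount of 1 for absent variants.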

[2] = target: PUM1 PUF domain R4-PWC (Homo sapiens, UniProt Q14671 828-1176, N971P;H972W;Q975C)
In short: as §1

[3] = target: PUM1 PUF domain R8-KWL (Homo sapiens, UniProt Q14671 828-1176, N1122K;Y1123W;Q1126L)
In short: as §1

[4] = target: PUM1 PUF domain R5-DFG (Homo sapiens, UniProt Q14671 828-1176, C1007D;R1008F;Q1011G)
In short: as §1

[5] = target: PUM1 PUF domain R3-DHS (Homo sapiens, UniProt Q14671 828-1176, C935D;R936H;Q939S)
In short: as §1

[6] = target: PUM1 PUF domain R5-GAR (Homo sapiens, UniProt Q14671 828-1176, C1007G;R1008A;Q1011R)
In short: as §1

[7] = target: PUM1 PUF domain R4-TPT (Homo sapiens, UniProt Q14671 828-1176, N971T;H972P;Q975T)
In short: as §1

[8] = target: PUM1 PUF domain R8-RYT (Homo sapiens, UniProt Q14671 828-1176, N1122R;Q1126T)
In short: as §1

[9] = target: PUM1 PUF domain R4-CGC (Homo sapiens, UniProt Q14671 828-1176, N971C;H972G;Q975C)
In short: as §1

[10] = target: PUM1 PUF domain R7-LER (Homo sapiens, UniProt Q14671 828-1176, S1079L;N1080E;E1083R)
In short: as §1

[11] = target: PUM1 PUF domain R7-RRG (Homo sapiens, UniProt Q14671 828-1176, S1079R;N1080R;E1083G)
In short: as §1

[12] = target: PUM1 PUF domain R1-HRR (Homo sapiens, UniProt Q14671 828-1176, S863H;Q867R)
In short: as §1

[13] = target: PUM1 PUF domain R1-NGR (Homo sapiens, UniProt Q14671 828-1176, S863N;R864G;Q867R)
In short: as §1

[14] = target: PUM1 PUF domain R1-SKS (Homo sapiens, UniProt Q14671 828-1176, R864K;Q867S)
In short: as §1

[15] = target: T1, PUM1 PUF domain R6-AWS (Homo sapiens, UniProt Q14671 828-1176, N1043A;Y1044W;Q1047S)
T1 sequence: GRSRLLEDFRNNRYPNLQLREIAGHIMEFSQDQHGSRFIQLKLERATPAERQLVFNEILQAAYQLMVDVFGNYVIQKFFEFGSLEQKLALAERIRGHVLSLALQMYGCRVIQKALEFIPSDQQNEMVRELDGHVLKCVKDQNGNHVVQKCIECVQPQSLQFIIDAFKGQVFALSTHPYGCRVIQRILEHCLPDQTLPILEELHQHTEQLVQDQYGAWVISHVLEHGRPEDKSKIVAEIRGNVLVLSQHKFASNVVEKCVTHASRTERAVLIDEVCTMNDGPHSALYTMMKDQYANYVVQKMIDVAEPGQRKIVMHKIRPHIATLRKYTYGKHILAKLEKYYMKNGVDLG
In short: as §1

[16] = target: PUM1 PUF domain R5-SNG (Homo sapiens, UniProt Q14671 828-1176, C1007S;R1008N;Q1011G)
In short: as §1

[17] = target: PUM1 PUF domain R3-YCV (Homo sapiens, UniProt Q14671 828-1176, C935Y;R936C;Q939V)
In short: as §1

[18] = target: PUM1 PUF domain R4-GQR (Homo sapiens, UniProt Q14671 828-1176, N971G;H972Q;Q975R)
In short: as §1

[19] = target: PUM1 PUF domain R8-TYN (Homo sapiens, UniProt Q14671 828-1176, N1122T;Q1126N)
In short: as §1

[20] = target: PUM1 PUF domain R2-TFG (Homo sapiens, UniProt Q14671 828-1176, N899T;Y900F;Q903G)
In short: as §1

GGCUAGAACUAGUGGAUCCCCCGGCGCCCGGCGGCUCGAGCCCGGGUAAGUGUAAAUAGUCUGCAUGCCGCCGGGCGCCAUGCCUGCAGGUCGACUCUAGAAAACAUG
binding signal [1]: 4.38 log2 enrichment (interaction score)
binding signal [2]: 7.51 log2 enrichment (interaction score)
binding signal [3]: 5.16 log2 enrichment (interaction score)
binding signal [4]: 3.79 log2 enrichment (interaction score)
binding signal [5]: 3.1 log2 enrichment (interaction score)
binding signal [6]: 1.64 log2 enrichment (interaction score)
binding signal [7]: 2.59 log2 enrichment (interaction score)
binding signal [8]: 2.86 log2 enrichment (interaction score)
binding signal [9]: 3.48 log2 enrichment (interaction score)

GGCUAGAACUAGUGGAUCCCCCGGCGCCCGGCGGCUCGAGCCCGGGUAAGUUUAAAUAGUCUGCAUGCCGCCGGGCGCCAUGCCUGCAGGUCGACUCUAGAAAACAUG
binding signal [10]: 3.41 log2 enrichment (interaction score)
binding signal [11]: 4.6 log2 enrichment (interaction score)

GGCUAGAACUAGUGGAUCCCCCGGCGCCCGGCGGCUCGAGCCCGGGUAAGUGUAAAUUGUCUGCAUGCCGCCGGGCGCCAUGCCUGCAGGUCGACUCUAGAAAACAUG
binding signal [12]: 2.71 log2 enrichment (interaction score)
binding signal [13]: 2.32 log2 enrichment (interaction score)
binding signal [14]: 2.64 log2 enrichment (interaction score)

GGCUAGAACUAGUGGAUCCCCCGGCGCCCGGCGGCUCGAGCCCGGGUAAGUGAAAAUAGUCUGCAUGCCGCCGGGCGCCAUGCCUGCAGGUCGACUCUAGAAAACAUG
binding signal [15]: 5.94 log2 enrichment (interaction score)

GGCUAGAACUAGUGGAUCCCCCGGCGCCCGGCGGCUCGAGCCCGGGUAAGUGUUAAUAGUCUGCAUGCCGCCGGGCGCCAUGCCUGCAGGUCGACUCUAGAAAACAUG
binding signal [16]: 3.2 log2 enrichment (interaction score)
binding signal [4]: 6.17 log2 enrichment (interaction score)
binding signal [6]: 2.98 log2 enrichment (interaction score)

GGCUAGAACUAGUGGAUCCCCCGGCGCCCGGCGGCUCGAGCCCGGGUAAGUGUAAGUAGUCUGCAUGCCGCCGGGCGCCAUGCCUGCAGGUCGACUCUAGAAAACAUG
binding signal [17]: 2.69 log2 enrichment (interaction score)

GGCUAGAACUAGUGGAUCCCCCGGCGCCCGGCGGCUCGAGCCCGGGUAAGUGUACAUAGUCUGCAUGCCGCCGGGCGCCAUGCCUGCAGGUCGACUCUAGAAAACAUG
binding signal [7]: 3.15 log2 enrichment (interaction score)
binding signal [18]: 2.32 log2 enrichment (interaction score)

GGCUAGAACUAGUGGAUCCCCCGGCGCCCGGCGGCUCGAGCCCGGGUAAGCGUAAAUAGUCUGCAUGCCGCCGGGCGCCAUGCCUGCAGGUCGACUCUAGAAAACAUG
binding signal [3]: 5.91 log2 enrichment (interaction score)
binding signal [19]: 2.62 log2 enrichment (interaction score)

GGCUAGAACUAGUGGAUCCCCCGGCGCCCGGCGGCUCGAGCCCGGGUAAGUCUAAAUAGUCUGCAUGCCGCCGGGCGCCAUGCCUGCAGGUCGACUCUAGAAAACAUG
binding signal [11]: 3.12 log2 enrichment (interaction score)

GGCUAGAACUAGUGGAUCCCCCGGCGCCCGGCGGCUCGAGCCCGGGUAAGUGUAAAUCGUCUGCAUGCCGCCGGGCGCCAUGCCUGCAGGUCGACUCUAGAAAACAUG
binding signal [12]: 2.84 log2 enrichment (interaction score)
binding signal [13]: 4.09 log2 enrichment (interaction score)
binding signal [14]: 1.17 log2 enrichment (interaction score)

GGCUAGAACUAGUGGAUCCCCCGGCGCCCGGCGGCUCGAGCCCGGGUAAGUGUCAAUAGUCUGCAUGCCGCCGGGCGCCAUGCCUGCAGGUCGACUCUAGAAAACAUG
binding signal [4]: 2 log2 enrichment (interaction score)
binding signal [6]: 5.42 log2 enrichment (interaction score)

GGCUAGAACUAGUGGAUCCCCCGGCGCCCGGCGGCUCGAGCCCGGGUAAGUGUAAAAAGUCUGCAUGCCGCCGGGCGCCAUGCCUGCAGGUCGACUCUAGAAAACAUG
binding signal [20]: 4.09 log2 enrichment (interaction score)
